PLC-gamma1 inh = PLC-gamma1 enzyme inhibitors, primary screen, biochemical, fluorescence, purified enzyme; fluorogenic substrate; inhibition, % at 12.2 µM; 370,000 tested, 0.84% active; in the data active = inhibition above about 9.5%
PLC-beta3 inh = human PLC-beta3 inhibitors, primary screen, biochemical, fluorescence; Purified PLC-beta3, fluorogenic substrate; inhibition, % at 12.2 µM; 370,000 tested, 0.18% active; AID 720704, 2013; in the data active = inhibition above about 11%
Rce1 inh = yeast Rce1p protease inhibitors, primary screen, biochemical, fluorescence, cell-free homogeneous. yeast membranes, quenched prenylated peptide cleavage fluorescence. calls only. CAAX prenyl protease 2 (Saccharomyces cerevisiae (strain ATCC 204508 / S288c)), Q03530. 290,000 tested, 0.27% active;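 active = fall in fluorescence gain of 50% or more versus controls, with final raw signal at or below 3038400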
NPR1 activator = GC-A stimulated cGMP production enhancers – HEK293 GC-A cells, cGMP TR-FRET, EC30 ANP, primary screen | AID 1671463, 2021 | activation, % at 10 µM | 0% at EC30 ANP, 100% saturating ANP | 370,000 tested, 0.14% active; in the data active = activation above about 40%
Target sequence (P16066 whole entry, looked up): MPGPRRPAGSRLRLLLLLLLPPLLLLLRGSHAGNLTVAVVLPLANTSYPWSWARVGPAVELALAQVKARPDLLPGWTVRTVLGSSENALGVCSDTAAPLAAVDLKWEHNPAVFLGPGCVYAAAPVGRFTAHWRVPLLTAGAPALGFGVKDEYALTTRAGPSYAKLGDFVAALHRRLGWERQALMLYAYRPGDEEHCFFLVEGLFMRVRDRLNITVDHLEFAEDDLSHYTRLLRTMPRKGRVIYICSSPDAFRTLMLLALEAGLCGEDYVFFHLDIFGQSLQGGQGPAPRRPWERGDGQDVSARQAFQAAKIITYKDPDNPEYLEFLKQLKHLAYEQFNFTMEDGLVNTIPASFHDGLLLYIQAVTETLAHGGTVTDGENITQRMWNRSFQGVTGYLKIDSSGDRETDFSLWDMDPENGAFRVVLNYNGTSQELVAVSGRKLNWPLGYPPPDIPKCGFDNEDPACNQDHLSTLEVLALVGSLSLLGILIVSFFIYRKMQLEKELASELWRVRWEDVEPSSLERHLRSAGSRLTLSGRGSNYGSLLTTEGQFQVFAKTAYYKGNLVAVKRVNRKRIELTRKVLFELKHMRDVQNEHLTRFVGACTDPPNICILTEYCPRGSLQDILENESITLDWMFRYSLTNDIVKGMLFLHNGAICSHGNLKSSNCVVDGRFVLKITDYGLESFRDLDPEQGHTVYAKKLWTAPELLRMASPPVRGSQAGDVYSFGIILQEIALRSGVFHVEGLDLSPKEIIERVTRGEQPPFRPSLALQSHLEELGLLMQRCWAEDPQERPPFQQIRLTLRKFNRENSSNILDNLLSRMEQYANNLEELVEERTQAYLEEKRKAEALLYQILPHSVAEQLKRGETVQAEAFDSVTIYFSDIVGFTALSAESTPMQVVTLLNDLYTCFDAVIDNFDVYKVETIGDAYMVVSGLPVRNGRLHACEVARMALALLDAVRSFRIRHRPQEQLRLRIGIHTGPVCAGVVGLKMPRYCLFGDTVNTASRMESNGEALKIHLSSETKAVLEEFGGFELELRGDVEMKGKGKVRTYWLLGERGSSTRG
GC-B act = human GC-B receptor activators, primary screen, HEK293 GC-B cells, cGMP TR-FRET, EC30 CNP | Atrial natriuretic peptide receptor 2 (Homo sapiens), P20594 | 0% at EC30 CNP, 100% saturating CNP | activation, % at 10 µM | 370,000 tested, 0.11% active;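 active = activation at 10 µM reaching about 35% in either raw or pattern-adjusted values, limit read from the data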
M18AAP inhibitor = PfM18AAP inhibitors, malaria aminopeptidase, primary screen, biochemical, QFRET, recombinant enzyme; 290,000 tested, 1.2% active; AID 1822, 2009; M18 aspartyl aminopeptidase (Plasmodium falciparum 3D7); inhibition, % at 7.35 µM; H-Glu-NHMec fluorogenic cleavage;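 active = inhibition above the campaign mean inhibition over all tested compounds plus 3 SD, cut at about 28% in these data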
Hits are given with their value; – = inactive; ? = inconclusive; · = no result shown; + = active, no number. The list is not random: actives were taken first. Their share in the collection is about 2.2%.

SMILES	PLC-gamma1 inh	PLC-beta3 inh	Rce1 inh	NPR1 activator	GC-B act	M18AAP inhibitor
O=C(CNC1CCCCCC1)Nc1ccccc1N1CCCCC1	–	–	–	–	–	–
CCCCNC(=O)C[C@@H]1C(=O)N2CCCC3=C2[C@@]1(C(=O)OC)CCCC3	–	–	·	–	–	·
CN(C)C1(CN=Cc2cc(Cl)cc([N+](=O)[O-])c2O)CCCCC1	–	–	–	–	–	30
OC(c1ccccc1)(c1ccccc1)C1CCN(CCCOc2ccc(-c3ccc(F)cc3F)cc2)CC1	–	–	·	–	–	·
C#CCN1CC(N(C)CCOC(=O)c2ccc(C(C)(C)C)cc2)CS1(=O)=O (stereo not given)	–	–	·	–	–	·
CSC[C@H](NC(=O)COc1cc2c(c3oc(=O)cc(C)c13)CCC(C)(C)O2)C(=O)O	–	–	+	–	–	–
CCO[C@H]1OC(C(=O)Nc2ccccc2)=C[C@@H](c2csc3ccccc23)[C@@H]1CCCO	–	–	+	–	–	–
COc1cccc(C(=O)n2ccc3ccc(-c4ccc5ccn(C(=O)c6cccc(OC)c6)c5c4)cc32)c1	–	–	·	–	–	·
O=C(O)/C=C/c1ccc(O)c(O)c1	–	–	–	–	–	81.7
CCOc1cccc(-c2nnc(SCC(=O)Nc3ccc4c(c3)OCO4)n2N)c1	–	–	·	–	–	·
Cc1ccc(OC(=O)c2sc(Cl)nc2C)cc1C	–	–	–	71	–	–
O=C(OCc1ccc(CSc2nnc(-c3cccc4ccccc34)o2)cc1)c1ccc(F)cc1	–	–	·	–	–	·
O=C(CSc1nnc(CNC(=O)c2ccccc2)o1)Nc1nccs1	–	–	–	–	–	–
Cc1ccc2nc(N(CCN(C)C)C(=O)c3ccc4ccccc4c3)sc2c1	·	·	+	·	·	–
COC(=O)CNc1ccc2c(c1)OCO2	–	–	–	–	–	31
Cc1c(C(=O)c2ccc(F)cc2F)c2ccccn2c1CCC#N	–	–	–	–	–	29.8
CCOc1cc(/C=C2\CN(CC)C/C(=C\c3ccc(O)c(OCC)c3)C2=O)ccc1O	–	–	–	–	–	29.1
CCNc1nc2nc3ccc(C)cn3c(=O)c2cc1C(=O)NCC1CCCO1 (stereo not given)	–	–	?	–	–	–
Oc1ccc(-c2cnns2)c(O)c1	–	–	–	–	–	98.7
COc1cc(OC)c(-n2cc(-c3ccc(OC)c(OC)c3)[nH]c2=S)cc1Cl	–	–	–	–	–	32
Cc1ccc(N2CCN(C(=S)c3ccc(-c4cccc([N+](=O)[O-])c4)o3)CC2)cc1	–	–	–	–	–	30
Cc1ccc(NC(=O)c2cc(S(=O)(=O)N3CCCCC3)ccc2N2CCOCC2)cc1S(=O)(=O)N(C)C	–	–	·	–	–	·
CC(C)C(=O)N1CCN(c2nc(-c3ccccc3)c3c(c2C#N)CCCC3)CC1	–	–	+	–	–	–
CC1(C(=O)N(CC(=O)NC2CCCC2)Cc2ccccc2)CC(=O)N=C2C=CC=CN21 (stereo not given)	–	–	+	–	–	–
CCC(C)[C@H](NC(=O)N1CCn2c1nc1ccccc12)C(=O)NCCc1ccccc1 (stereo not given in full)	9.9	–	–	–	–	–
SMILES	PLC-gamma1 inh	PLC-beta3 inh	Rce1 inh	NPR1 activator	GC-B act	M18AAP inhibitor
Nc1ccccc1Sc1ccc(C(=O)c2ccccc2C(=O)O)cc1[N+](=O)[O-]	–	–	–	–	–	30.1
Cc1ccccc1NC(=O)[C@@H]1CCCN1S(=O)(=O)c1cccc2cccnc12	–	–	·	–	–	·
C/C=C/c1ccc([C@@H]2[C@H](CO)N(S(C)(=O)=O)[C@H]2CN(C)C(=O)CC)cc1	–	–	·	–	–	·
COc1ccc(C=Nc2cccnc2N)cc1	·	·	–	·	·	31
Cc1ccccc1C(=O)NC1CCCCN(Cc2cccc(C(F)(F)F)c2)C1=O (stereo not given)	–	–	·	–	–	·
Cc1ccc(OCCN2C(=O)C(=O)c3cc(C)ccc32)cc1	–	–	+	–	–	–
COc1ccc(OC)c(S(=O)(=O)ON2C(=O)c3ccccc3C2=O)c1	–	–	–	44	44	–
C=CCn1c(=O)c2ccccc2n2c(=S)[nH]nc12	–	–	–	–	–	–
CCCCNC(=O)c1cc2cc(OC)ccc2[nH]1	–	–	–	–	–	–
CCC(C)c1ccc(NC(=O)CSc2nnc(-c3cccc(C)c3)n2C)cc1 (stereo not given)	–	–	·	–	–	·
Cc1ccc(NC(=O)c2cc(S(=O)(=O)N(C)C)ccc2N2CCCC2)cc1S(=O)(=O)N(C)C	–	–	–	–	38	·
O=C(CSc1nnc(CNC(=O)c2ccc(F)cc2)o1)Nc1nccs1	–	–	–	–	–	29.9
CC(C)N1CCCCC(NC(=O)Cc2ccccc2)C1=O (stereo not given)	–	–	·	–	–	·
Cc1nn(-c2ccccc2)c2c1C(c1ccc(O)c(O)c1)N1C(=N2)C(Nc2ccccc2)=Nc2ccccc21 (stereo not given)	–	–	–	–	–	34
CCc1ccccc1NC(=O)CNCC(=O)Nc1ccccc1CC	–	–	–	–	–	–
CC(C)OC(=O)c1c(NC(=O)C2CC=CCC2C(=O)O)sc2c1CCCCC2 (stereo not given)	–	–	–	–	–	–
Brc1cccc(CN2CCN(c3ncc(Cc4ccccc4)cn3)CC2)n1	–	–	·	–	–	·
COc1ccc(-n2c(SCc3ccc([N+](=O)[O-])cc3)nnc2-c2ccc(C)cc2)cc1	–	–	+	–	–	–
COc1ccc(-c2nn(-c3ccccc3)cc2/C=N/NC(=O)c2ccc(Br)o2)cc1	–	–	–	–	–	–
CCn1c(CSc2nc3ccccc3s2)nnc1SCC(=O)c1ccc(Cl)cc1	–	–	–	–	–	–
CCCC(CCC)=NNc1ccc(S(=O)(=O)Nc2ccccc2OC)cc1[N+](=O)[O-]	–	–	–	–	–	–
CCc1nnc(NC(=O)C2CCCN(c3nc4ccccc4s3)C2)s1 (stereo not given)	11	–	–	–	–	–
Oc1ccc(C2C[C@H]3CC[C@@H]2C3)cc1O (stereo not given in full)	–	–	–	–	–	83
CCc1csc(N2[C@H](CN(CCOC)S(=O)(=O)c3ccccc3[N+](=O)[O-])[C@H](c3ccccc3)[C@@H]2CO)n1	–	–	·	–	–	·
COc1cc(SSc2cc(OC)cc([N+](=O)[O-])c2N)c(N)c([N+](=O)[O-])c1	–	–	–	–	–	31
COCCCN1C(=O)[C@H](CC(=O)NCC23CC4CC(CC(C4)C2)C3)[C@]2(C(=O)OC)CCCCC=C12	–	–	·	–	–	·
